From PubChem BioAssay (NCATS) come the findings set out here.

Test [1] deals with Glutathione peroxidase 1 (Homo sapiens) (UniProt P07203). Kind of test: Primary qHTS Assay for Inhibitors of Recombinant Selenoprotein Glutathione Peroxidase 1 (GPX1) (AID 1845191). For activity, negative = inhibition: % is set by controls: 0 for no effect and ±100 for the full control effect. Note: nearly all actives have a fitted effect of over 65% in size. The method, boiled down:
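GR-coupled assay: compounds preincubated 30 min at room temperature with GPX1, then reaction started with CHP; final 10 nM GPX1, 1 mM GSH, 0.5 mM CHP, 0.5 mM NADPH, 100 nM GR, 0.01% BSA, pH 7.5 Tris buffer. NADPH fluorescence (340/450 nm) read at 0 and 15 min.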

For test [2], the target named is Phospholipid hydroperoxide glutathione peroxidase GPX4 (Homo sapiens) (UniProt P36969). In words: Primary qHTS Assay for Inhibitors of Recombinant Selenoprotein Glutathione Peroxidase 4 (GPX4) (AID 1845192). Note: series mostly up to about 50 µM; % is set by controls: 0 for no effect and ±100 for the full control effect; nearly all actives have a fitted effect of over 65% in size. Put shortly: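 GR-coupled assay: recombinant GPX4 preincubated 30 min with compound at room temperature; final 200 nM GPX4, 1 mM GSH, 0.5 mM cumene hydroperoxide, 0.5 mM NADPH, 100 nM GR, 0.01% BSA, pH 7.5 Tris. NADPH fluorescence (340/450 nm) read at 0 and 15 min.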

Test [3] deals with Luciferin 4-monooxygenase (Photinus pyralis) (UniProt P08659). Kind of test: Primary firefly luciferase (FLuc) qHTS assay for identification of artifact compounds. (AID 1845220).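 For activity change, negative = inhibition: series mostly up to about 54 µM; plate controls were DMSO vehicle for no effect and no enzyme for full effect.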 Note: nearly all actives have a fitted effect of over 60% in size. The method, boiled down: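 D-luciferin and ATP (10 uM each, final) in Tris acetate buffer pH 7.6 were incubated with compounds for 15 min at room temperature. The reaction was started with 10 nM Photinus pyralis luciferase and luminescence read after 5 min. Percent inhibition was fitted to a 4-parameter Hill equation.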

Test [4] can be described thus: Primary fluorescence-based thiol-reactive (MSTI) qHTS assay for identification of artifact compounds. (AID 1845221).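 For activity change, negative = thiol reactive: series mostly up to about 54 µM; thiol-reactive compounds lower the probe fluorescence signal.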 Note: nearly all actives have a fitted effect of over 65% in size. Note: potency is the fitted concentration of half-maximal effect. The method, boiled down:
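Reactivity toward the thiol probe MSTI (4 uM) is scored by fluorescence at Ex/Em 525/598 nm after 1 h at room temperature. Acetyl-MSTI and MSTI define the activity scale.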

Test [5] deals with Nanoluciferase (engineered Oplophorus gracilirostris luciferase). In words: Primary Nanoluciferase (NLuc) qHTS assay for identification of artifact compounds. (AID 1845222).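 For activity, negative = inhibition: series mostly up to about 54 µM; 0% = DMSO and -100% = no enzyme.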 Note: potency is the fitted concentration of half-maximal effect. The method, boiled down: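 Diluted conditioned medium from NLuc-expressing S16 cells treated with compounds for 15 min at room temperature, then Nano-Glo substrate added; luminescence read after 5 min. Percent inhibition versus no-enzyme and DMSO controls fitted to 4-parameter Hill equation.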

Test [6] can be described thus: Primary redox qHTS assay for identification of artifact compounds. (AID 1845223).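 Note: 0% = DMSO and 100% = reference compound.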 Put shortly:
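Amplex Red (25 uM) and HRP (250 mU/mL) in HBSS, with compounds for 15 min, then 250 uM DTT for 30 min, room temperature, dark. Fluorescence 525/598 nm read; normalized to DMSO and 10 uM DA3003; Hill fit.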

Values without a mark were called inactive. Records with an inconclusive call do not appear. Calls of active or inactive are those of the source. Calls come from the whole dose curve; as a rule, active = well fitted curve in the direction sought with a large enough effect; inconclusive = small, poorly fitted or top-dose-only effect, or another doubt; inactive = no such curve, though single readings can be large; an effect the other way counts as inactive or inconclusive.

Sequence of Phospholipid hydroperoxide glutathione peroxidase GPX4 (Homo sapiens) (P36969 whole entry, looked up): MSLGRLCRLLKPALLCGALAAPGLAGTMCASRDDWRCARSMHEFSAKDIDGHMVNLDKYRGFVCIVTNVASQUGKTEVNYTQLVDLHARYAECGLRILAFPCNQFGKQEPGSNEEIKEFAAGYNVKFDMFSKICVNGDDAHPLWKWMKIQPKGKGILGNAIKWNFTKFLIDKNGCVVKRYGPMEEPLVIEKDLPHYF
Sequence of Glutathione peroxidase 1 (Homo sapiens) (P07203 whole entry, looked up): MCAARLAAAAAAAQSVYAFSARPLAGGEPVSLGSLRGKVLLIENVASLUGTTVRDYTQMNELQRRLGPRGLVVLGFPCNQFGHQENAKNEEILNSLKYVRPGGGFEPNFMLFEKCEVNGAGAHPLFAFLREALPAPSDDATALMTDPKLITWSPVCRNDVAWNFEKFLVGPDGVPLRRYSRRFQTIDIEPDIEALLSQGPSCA

With `C[C@@H]1O[C@@H](O[C@H]2[C@H](O[C@H]3[C@H](O[C@H]4CC[C@@]5(C)C(CC[C@]6(C)C5CC=C5[C@@H]7CC(C)(C)C[C@@H](O)[C@]7(C)CC[C@]56C)C4(C)C)O[C@H](C(=O)O)[C@@H](O)[C@@H]3O)O[C@H](C(=O)O)[C@H](O)[C@@H]2O)[C@H](O)[C@H](O)[C@H]1O` (some centres not stated), the Potency entry in test [1] and in test [2] was “inactive” in each case. Further, in test [3], the outcome is “inactive [at 11.6 µM]”. The activity change, negative = thiol reactive in test [4] was 56.2% [at 11.5 µM]. Moreover, the activity, negative = inhibition in test [5] was 0.805% [at 11.6 µM]. The redox activity (% of DA3003) in test [6] is 11.1% [at 11.5 µM].
As to `C=CCC/C=C/C#CCCCCCCCC[C@H]1C(=O)O[C@H](C)[C@@H]1O`, the Potency entry in test [1], in test [2], in test [3], in test [4], in test [5] and in test [6] was “inactive” throughout.
Take `C[C@@H]1O[C@@H](OC2C(CO)OC(OCC3OC(OC(=O)[C@]45CCC(C)(C)CC4C4=CCC6[C@@]7(C)CC[C@@H](O)[C@](C)(C(=O)O)C7CC[C@@]6(C)[C@]4(C)CC5)C(O)C(O)C3O)C(O)C2O)[C@H](O)[C@H](O)[C@H]1O` (some centres not stated): the Potency result in test [1] and in test [2] was “inactive” throughout. In addition, the activity change, negative = inhibition in test [3] was -1.59% [at 11.6 µM]. Also, the activity change, negative = thiol reactive in test [4] was 268% [at 11.5 µM]. Moreover, in test [5], the activity, negative = inhibition was 3.23% [at 11.6 µM]. Further, the redox activity (% of DA3003) in test [6] is 10.6% [at 11.5 µM].
For `CC1=CC(=O)CC(C)(C)C1CO[C@@H]1O[C@H](CO)[C@@H](O)[C@H](O)[C@H]1O` (some centres not stated), the Potency result in test [1], in test [2], in test [3], in test [4], in test [5] and in test [6] was “inactive” each time.
For the compound `C=C1CC2C3(C)C(O)CC(=O)C(C)(C)C3C(O)C(OC(C)=O)C2(C)C2C(=O)OC(C)(C(=O)OC)C(=O)C12C` (configuration not stated), the Potency entry in test [1], in test [2], in test [3], in test [4], in test [5] and in test [6] was “inactive” throughout.
For the compound `C=C1C(O)CC2C(C(=O)O)=COC(O[C@@H]3O[C@H](COC(=O)c4ccc(O)cc4)[C@@H](O)[C@H](O)[C@H]3O)C12` (some centres not stated), the Potency result in test [1], in test [2], in test [3] and in test [6] was “inactive” throughout. Also, in test [4], the Potency was 5.19 µM (active).
For `C=CC(C)(CC/C=C(\C)C(=O)OC[C@H]1O[C@@H](OC(C)(C=C)CC/C=C(\C)C(=O)O[C@H]2[C@H](O)[C@@H](O)[C@H](OC(C)(C=C)CC/C=C(\C)C(=O)O)O[C@@H]2CO)[C@H](O)[C@@H](O)[C@@H]1O)O[C@@H]1O[C@H](CO)[C@@H](O)[C@H](O)[C@H]1O` (some centres not stated), the Potency entry in test [1] and in test [2] was “inactive” in each case. In addition, in test [3], the outcome is “inactive [at 11.6 µM]”. Also, the activity change, negative = thiol reactive in test [4] was 79.7% [at 11.5 µM]. Also, the activity, negative = inhibition in test [5] was 3.18% [at 11.6 µM]. Besides, the redox activity (% of DA3003) in test [6] was 0.215% [at 11.5 µM].
On to `N#Cc1ccc(C2CCCc3cncn32)cc1` (configuration not stated), for which the Potency entry in test [1], in test [2], in test [3], in test [4], in test [5] and in test [6] was “inactive” each time.
Regarding `C[C@@H]1O[C@@H](O[C@H]2[C@H](O[C@H]3[C@H](O[C@H]4CC[C@@]5(C)C(CC[C@]6(C)C5CC=C5[C@@H]7CC(C)(C)C[C@@H](O)[C@]7(C)CC[C@]56C)[C@@]4(C)CO)O[C@H](C(=O)O)[C@@H](O)[C@@H]3O)O[C@H](C(=O)O)[C@H](O)[C@@H]2O)[C@H](O)[C@H](O)[C@H]1O` (some centres not stated), the Potency entry in test [1] and in test [2] was “inactive” each time. Moreover, in test [3], the activity change, negative = inhibition was 0.9% [at 11.6 µM]. Moreover, the activity change, negative = thiol reactive in test [4] was 68.8% [at 11.5 µM]. Also, the activity, negative = inhibition in test [5] was 0% [at 11.6 µM]. For the same compound, the redox activity (% of DA3003) in test [6] is -2.66% [at 11.5 µM].
As for `CC1(C)CC[C@]2(C(=O)O[C@@H]3O[C@H](CO)[C@@H](O)[C@H](O)[C@H]3O)[C@H](O)C[C@]3(C)C(=CCC4[C@@]5(C)CC[C@H](O[C@@H]6OC[C@@H](O)[C@H](O)[C@H]6O)[C@@](C)(C(=O)O)C5CC[C@]43C)[C@@H]2C1` (some centres not stated), the Potency result in test [1], in test [2], in test [3], in test [4], in test [5] and in test [6] was “inactive” each time.
As to `COc1ccc(S(=O)(=O)Nc2nc(-c3cccc([N+](=O)[O-])c3)cs2)cc1OC`, the Potency result in test [1], in test [2], in test [3] and in test [6] was “inactive” each time. Besides, the Potency is 1.19 µM (active) in test [4] and 9.53 µM (active) in test [5].
Turning to `C=C1CC/C=C(/CO)C(=O)C[C@@H]2[C@@H]1C[C@@]2(C)COC(C)=O`, the Potency entry in test [1], in test [2], in test [3], in test [5] and in test [6] was “inactive” each time. The Potency in test [4] is 11.9 µM (active).
Take `CCCO[C@@H]1O[C@H](CO)[C@@H](O)[C@H](O)[C@H]1O[C@@H]1OC[C@@H](O)[C@H](O)[C@H]1O`: the Potency result in test [1], in test [2], in test [3], in test [4], in test [5] and in test [6] was “inactive” in each case.
For the compound `CC1=C2C(=O)C=C(CO)C2C2OC(=O)C(CS(=O)(=O)O)C2C(OC(=O)Cc2ccc(O)cc2)C1` (configuration not stated), the Potency result in test [1], in test [2], in test [3], in test [5] and in test [6] was “inactive” throughout. For the same compound, in test [4], the Potency is 3.67 µM (active).
For the compound `CC(=O)O[C@H]1C[C@@H](O)C(C)(C)C2C[C@@H](OC(C)=O)[C@]3(C)C(CC[C@@]4(C)[C@H](c5ccoc5)OC(=O)[C@H]5O[C@]543)[C@]21C` (some centres not stated), the Potency result in test [1], in test [2], in test [3], in test [4], in test [5] and in test [6] was “inactive” in each case.
`C[C@]12CCC[C@](C)(C(=O)O)C1CCC13CC(CO)C(CCC12)C3` (some centres not stated): the Potency result in test [1], in test [2], in test [3], in test [4], in test [5] and in test [6] was “inactive” each time.
In the case of `O=C(O)/C=C/c1ccc(O[C@@H]2O[C@H](CO)[C@@H](O)[C@H](O)[C@H]2O)cc1`, the Potency entry in test [1], in test [2], in test [3], in test [4], in test [5] and in test [6] was “inactive” each time.
For `C=C(C(=O)O)[C@@H]1CC[C@@]2(C)CCC[C@@](C)(O)[C@@H]2C1`, the Potency entry in test [1], in test [2], in test [3], in test [4], in test [5] and in test [6] was “inactive” throughout.
